Laboratory results reported in PubChem BioAssay AID624305 (National Center for Advancing Translational Sciences (NCATS), 2012).
Inconclusive results are not listed. Calls of active or inactive are those of the source. The call rests on the fitted dose curve; in most records, active means well fitted activation curve with a large enough effect; inconclusive means small, poorly fitted or top-dose-only effect; inactive means no such curve, though single readings can be large or run the other way.

Experiment: qHTS assay for re-activators of p53 using a Luc reporter: Hit Validation; further: nearly all actives have a fitted effect of over 75% in size; on activation: 0% is about no effect
Details: p53-responsive luciferase reporter cells, luminescence, H1299 line expressing heat-sensitive Ala138Val p53; series mostly up to 46.1 µM; activation: at the top concentration
In short: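 Hit confirmation with a 1:5 dilution series, at 37 deg C for 24 hrs, in H1299 cells co-expressing temperature-sensitive p53-A138V and p53-responsive luciferase. Nocodazole served as control; luminescence read after 10 min with detection reagent.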
Potency means the concentration at half of the fitted maximal effect.

Row | SMILES | activation | Potency
1 | COCCSc1ccccc1C(=O)Nc1cc(C)ccn1 | 20.8% (inactive) | –
2 | Cc1cnc(C(=O)OCC(=O)Nc2ccc(OCc3ccccc3)cc2)cn1 | – | 18.4 µM (active)
3 | Cc1ccc(OCCN2CCOCC2)cc1C | 23.4% (inactive) | –
4 | CC(OC(=O)c1cccc([N+](=O)[O-])c1)C(=O)N1CCc2ccccc21 (stereo unspecified) | 30.2% (inactive) | –
5 | CC(C)C(=O)OCC(=O)Nc1ccc(N=Nc2ccccc2)cc1 | – | 5.8 µM (active)
6 | COc1ccc(-n2cc(-c3ccccc3)[nH]c2=S)cc1 | – | 11.6 µM (active)
7 | O=C(NCCC1=CCCCC1)c1ccc(F)c(S(=O)(=O)N2CCOCC2)c1 | -84.4% (inactive) | –
8 | COc1cc(C(=S)N2CCOCC2)ccc1OC(=O)c1ccccc1C | -7.81% (inactive) | –
9 | Cc1cccc(N2CCN(S(=O)(=O)c3ccc4c(c3)CCC(=O)N4)CC2C)c1 (stereo unspecified) | -12% (inactive) | –
10 | Cc1ccsc1C(=O)Nc1ccc2c(c1)OCCO2 | – | 0.326 µM (active)
11 | Cc1cccc(/C(N)=N/OC(=O)c2ccc3c(c2)OCO3)c1 | – | 9.2 µM (active)
12 | COc1cccc(C2(c3cccc(OC)c3)CC2C(=O)Nc2cccc3ccccc23)c1 (stereo unspecified) | -28.6% (inactive) | –
13 | Clc1cccc(N/N=C(\Cc2nc3ccccc3[nH]2)c2ccccc2)c1 | 20.3% (inactive) | –
14 | CCOC(=O)c1sc(NC(=S)NC(=O)c2ccco2)nc1C | 27.6% (inactive) | –
15 | O=C(N/N=C(\c1ccccc1)c1cccnc1)c1cccc(F)c1 | – | 16.4 µM (active)
16 | O=C(CCS(=O)(=O)c1ccccc1)Nc1nc2c(s1)CCCC2 | 24.5% (inactive) | –
17 | Cc1nc2cc(-c3ccccc3)nn2c(N)c1-c1ccccc1 | – | 0.411 µM (active)
18 | Cc1ccc2nc(-c3ccc(NC(=O)CN4C(=O)c5ccccc5C4=O)cc3)sc2c1 | – | 5.17 µM (active)
19 | CCC(Sc1nc2ccccc2c(=O)n1CCN1CCOCC1)C(=O)NCc1cccnc1 (stereo unspecified) | -24.5% (inactive) | –
20 | Oc1c(CN2CCOCC2)cc(COCc2ccccc2)c2cccnc12 | 28.6% (inactive) | –
21 | Cc1cc(C(=O)NC2CCCCC2)c(C)n1-c1ccc(F)cc1 | – | 8.2 µM (active)
